Shown are actives, neighbours in structure and some others; about 1.2% of the full set was active somewhere.
RXFP1 ag – qHTS Assay for Agonists of the Relaxin Receptor RXFP1; Relaxin receptor 1 (Homo sapiens), Q9HBX9; Potency, µM (top dose mostly 57.5 µM), for the others: at the highest dose activation, actives largely listed as activators; hit rate 0.3% among 370,000; HEK293T-RXFP1 cAMP TR-FRET, 30 min; response scale: percent of porcine relaxin response, buffer zero; active = well fitted activation curve with a large enough effect; inconclusive = small, poorly fitted or top-dose-only effect; also: potency is read from the fitted curve at half-maximal effect; % is scaled to controls: 0 for no effect and ±100 for the full control effect; nearly all actives have a fitted effect of over 60% in size
Target sequence (Q9HBX9 whole entry, looked up): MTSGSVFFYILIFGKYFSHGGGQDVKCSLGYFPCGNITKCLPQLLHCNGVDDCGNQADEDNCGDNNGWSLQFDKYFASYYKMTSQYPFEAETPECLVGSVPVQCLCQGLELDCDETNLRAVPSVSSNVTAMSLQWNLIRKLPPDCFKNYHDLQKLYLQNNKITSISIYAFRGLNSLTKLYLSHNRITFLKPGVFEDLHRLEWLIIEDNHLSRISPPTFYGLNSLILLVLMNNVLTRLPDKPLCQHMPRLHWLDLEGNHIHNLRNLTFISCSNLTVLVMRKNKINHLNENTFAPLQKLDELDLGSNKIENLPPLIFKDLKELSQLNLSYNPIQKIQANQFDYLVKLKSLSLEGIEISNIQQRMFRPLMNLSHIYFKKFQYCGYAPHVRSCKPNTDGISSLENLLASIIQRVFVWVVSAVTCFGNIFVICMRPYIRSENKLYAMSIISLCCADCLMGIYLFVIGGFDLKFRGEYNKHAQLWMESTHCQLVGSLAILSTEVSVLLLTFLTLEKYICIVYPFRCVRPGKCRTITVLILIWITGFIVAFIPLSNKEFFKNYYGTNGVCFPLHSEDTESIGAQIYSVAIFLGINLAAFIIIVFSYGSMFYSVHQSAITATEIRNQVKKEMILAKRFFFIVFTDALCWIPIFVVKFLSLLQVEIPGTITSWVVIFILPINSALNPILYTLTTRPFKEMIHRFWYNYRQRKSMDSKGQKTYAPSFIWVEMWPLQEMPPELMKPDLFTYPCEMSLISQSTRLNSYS
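HEK293T cells stably expressing RXFP1 were pretreated with the PDE4 inhibitor Ro 20174, exposed to compounds for 30 min at 37C, lysed, and cAMP was read by TR-FRET. Data normalized to buffer (basal) and 29 nM porcine relaxin (100%).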
gsp agonist – qHTS for Agonist of gsp, the Etiologic Mutation Responsible for Fibrous Dysplasia/McCune-Albright Syndrome: qHTS; gsp mutant cells, cAMP HTRF, 30 min; Potency, µM (titrated, usually from 76.9 µM), without a hit: top-dose activation (cAMP increase), actives largely listed as activators; hit rate 0.13% among 340,000; active = well fitted activation curve with a large enough effect; inconclusive = small, poorly fitted or top-dose-only effect, or another doubt; inactive = no such curve, though single readings can be large or run the other way; cell line not stated here;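 also: phosphodiesterase inhibitor Ro 20-1724 added with compounds to block cAMP breakdown; potency is read from the fitted curve at half-maximal effect; nearly all actives have a fitted effect of over 60% in size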
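Cells stably selected in G418 were plated at 2000/well, grown 16-24 hr, then given compounds in DMSO with the PDE inhibitor […] (300 uM solution added) for 30 min at 37C; cAMP was read by HTRF.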
RXFP1 antag – qHTS Assay for Antagonists of the Relaxin Receptor RXFP1 | hit rate 0.59% among 350,000 | HEK293-RXFP1, relaxin-stimulated cAMP HTRF, 30 min; stronger effect = lower value | Relaxin receptor 1 (Homo sapiens), Q9HBX9 | activity change, negative = inhibition, % at 57.5 µM | AID 1259400, 2018;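 active = activity change of -60% or lower, but not beyond a set lower limit; inconclusive = change between -60% and -40%, or beyond the set limit; inactive = change above -40%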; also: % is scaled to controls: 0 for no effect and ±100 for the full control effect
Akt phos inh – HTS Assay for Inhibitors of Akt Phophorylation: Primary Screen; hit rate 0.32% among 360,000; activity change, % for hits at 50 µM; Neuro2A IGF-stimulated pAkt S473 HTRF, 20 min; stronger effect = lower value; AID 651550, 2012; in the data active = activity change below about -80%; inconclusive = mostly about -51% to -80%; also: % is scaled to controls: 0 for no effect and ±100 for the full control effect
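Single-point screen (50 µM final compound) in Neuro2A cells stimulated 20 min with 6 nM IGF at 37 deg C. After lysis, Ser473-phosphorylated Akt read by HTRF (ex 330 nm, em 615/665 nm) as the 665/615 ratio.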
gsp antagonist – qHTS for Antagonists of gsp, the Etiologic Mutation Responsible for Fibrous Dysplasia/McCune-Albright Syndrome: qHTS | gsp-mutant cells, cAMP HTRF, 30 min | hit rate 0.4% among 340,000 | Potency, µM (series often up to 76.9 µM), inactives show top-dose activity change, negative = inhibition, hits mostly inhibitors | AID 624288, 2012; calls by dose curve; cell line not stated here;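 also: intracellular cAMP measured with PDE inhibitor Ro 20-1724 present during compound exposure; potency is read from the fitted curve at half-maximal effect; % is scaled to controls: 0 for no effect and ±100 for the full control effect; nearly all actives have a fitted effect of over 65% in size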
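HTRF cAMP measurement after 30 min RT detection following 30 min, 37C compound treatment alongside […] (added as 300 uM solution) in G418-selected cells seeded at 2000/well and grown 16–24 h.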
* = called active by the depositor; i = inactive; u = inconclusive; x = no result shown; [ ] = another dose, or the depositor's remark.

SMILES	RXFP1 ag	gsp agonist	RXFP1 antag	Akt phos inh	gsp antagonist
CC(=O)Nc1ccc(C=CC=Cc2cccc([N+](=O)[O-])c2)cc1	x	-2.4%	-60.6*	i	u
CCC(=O)Nc1ccccc1-c1nc2ccccc2n(C(C)C(=O)Nc2ccc(OC)cc2)c1=O (stereo unspecified)	-1.6%	x	-21.5	x	x
Cc1ccc(CNC(=O)c2ccc(Cn3nc(C)cc3C)o2)cc1	4.5%	10.6%	-117.2*	x	-6.4%
COC(=O)C(Nc1ccccc1Cl)(c1cc(C)c(O)c(C)c1)C(F)(F)F (stereo unspecified)	8.4%	u	-64.1*	i	-7.8%
CCNC1=C(Cl)C(=O)c2ccccc2C1=O	-0.4%	0.0%	-18.6	i	-2.5%
CC1=NN(C(N)=S)C(=O)C1N=Nc1c(Br)cc(Br)cc1Br (stereo unspecified)	-3.1%	9.2%	-64.3*	i	-9.7%
CCOc1ccc(S(=O)(=O)NCc2ccc(Cl)cc2)c2cccnc12	1.6%	-27.4%	19.6	i	-9.7%
O=C(Cn1cc(S(=O)(=O)Cc2ccc(F)cc2)c2ccccc21)NCc1ccccc1Cl	2.1%	x	-19.3	x	x
CC(=O)N1CCCc2cc(S(=O)(=O)N3CCCC(C(=O)N4CCN(c5ccccc5)CC4)C3)ccc21 (stereo unspecified)	-1.0%	-2.8%	-3.8	i	35.5µM*
CCOC(=O)C1=C(C)NC(=O)NC1c1cc(Br)c(O)c(OC)c1 (stereo unspecified)	-0.1%	-2.9%	-16.7	-119.6%*	2.4%
CC(CC1c2ccccc2CCc2ccccc21)CN(C)C (stereo unspecified)	x	x	-26.9	x	x
Cc1ccc(Sc2c(C=O)c3ccccc3n2C)cc1	11.9%	17.8µM*	13.9	i	-3.9%
CCOc1cccc(CNCCO)c1OCc1ccc(Cl)cc1Cl	2.0%	2.0%	-11.2	i	17.8%
Cc1ccc(/C=N/n2c(-c3cccnc3)n[nH]c2=S)s1	0.4%	-19.6%	9.7	i	7.94µM*
C=CC(=O)N1C/C(=C/c2ccc(Cl)cc2)C(=O)/C(=C\c2ccc(Cl)cc2)C1	x	28.8%	-67.2*	i	3.7%
Cn1cnc2c(=O)oc3ccc(S(=O)(=O)N4CCN(c5cccc(Cl)c5)CC4)cc3c21	6.8%	x	-3.0	x	x
CCOC(=O)c1sc(NC(=O)CN(CC)CC)c(C(=O)OCC)c1C	5.6%	1.7%	-3.9	-81.1%*	22.6%
Cc1cc(C#N)c2ccccc2n1	2.9%	u	4.1	-108.8%*	10.6%
COc1ccccc1NC(=O)c1cccc(N2C(=O)C3C4C=CC(C4)C3C2=O)c1 (stereo unspecified)	-4.8%	u	-77.0*	i	-11.6%
CCN(CC)S(=O)(=O)c1ccc(C(=O)Nc2nnc(NC(=S)Nc3ccccc3)s2)cc1	-0.5%	-6.4%[15.4 µM]	-84.9*	i	-4.9%
CCOC(=O)N1CCN(c2ncnc3nc[nH]c23)CC1	6.5%	20µM*	x	i	-1.2%
O=C(Nc1nc(-c2nc3ccccc3s2)cs1)C1COc2ccccc2O1 (stereo unspecified)	21.0%	11.2µM*	x	i	-21.7%
CCOC(=O)C1=C(c2ccccc2)NC(=O)NC1c1cc(Br)c(O)c(OC)c1 (stereo unspecified)	-0.4%	26.7%	-2.8	i	2.0%
CCn1c(=O)c2c(nc(C=Cc3ccc(OC)c(OC)c3)n2C)n(CC)c1=O	x	x	-10.5	x	x
Cc1cccc(C(=O)Nc2sc(C(=O)N3CCCC3)c(C)c2C#N)c1	2.3%	7.3%	1.1	i	31.6µM*
SMILES	RXFP1 ag	gsp agonist	RXFP1 antag	Akt phos inh	gsp antagonist
CC(C)N(Cc1ccccc1)C(=O)COC(=O)c1cnc(Cl)c(Cl)c1	x	8.6%	-72.1*	i	-26.8%
CC(=O)Nc1ccc(N2CCCCC2)c(C(=O)Nc2cccc(C)c2)c1	1.3%	16.6%	7.0	i	-14.8%
O=C1NCCCC1C(=O)Nc1cccc(C(F)(F)F)c1 (stereo unspecified)	1.2%	u	9.9	-102.4%*	-8.9%[15.4 µM]
C[C@@H]1CCN(C(=O)[C@H](CCCN=C(N)N)NS(=O)(=O)c2cccc3c2NC[C@H](C)C3)[C@@H](C(=O)O)C1	x	x	10.6	x	x
Oc1cccc2[nH]ccc12	x	x	-8.4	x	x
COc1ccc(OCC(O)Cn2c(NCCO)nc3c2c(=O)n(C)c(=O)n3C)cc1 (stereo unspecified)	15.2%	x	-11.6	x	x
C/C(=N\O)c1ccc2c3c([nH]c2c1)CCCC3	0.9%	u	u	-90.2%*	-7.8%
Cc1c(Cl)cccc1NS(=O)(=O)c1ccc(-c2cnc(C3CC3)o2)cc1	2.3%	x	x	x	x
COc1ccc(Nc2nc(N)nc(CSc3nc(C)cc(C)n3)n2)cc1	0.7%	7.0%[15.4 µM]	-2.0	i	-6.0%
Cc1ccccc1Cn1cc(CCC(=O)NCc2cccc(Br)c2)c2ccccc21	1.2%	x	8.7	x	x
CC1CCCN(C(=O)COC(=O)CNC(=O)c2sc3ccccc3c2Cl)C1 (stereo unspecified)	u	31.6µM*	3.1	i	8.1%
C[C@@]12C(=O)N(c3ccc(C(F)(F)F)cc3)C(=O)N1[C@@H]1c3ccccc3OC[C@@H]1[C@H]2c1ccccc1	-0.4%	x	x	i	31.6µM*
CC(=O)Nc1c(Cl)cc(Cl)c2c1Cc1cc(Cl)ccc1-2	x	-39.1%	-101.0*	i	3.5%
Cc1cc(N/N=C/c2ccc(O)c(C)c2O)nc(-c2ccccc2O)n1	-0.3%	u	-72.2*	i	-20.8%
Cc1cccc(Cl)c1NC(=O)N1CCN(c2ccnc3cc(Cl)ccc23)CC1	3.1%	22.6%	-4.3	i	28.2µM*
CCCCc1ccc(NS(=O)(=O)c2ccc(N3CCCCS3(=O)=O)cc2)cc1	2.3%	x	-11.0	x	x
Cc1cc(=S)c2cccc(C)c2[nH]1	22.4µM*	32.4%[15.4 µM]	19.6	i	5.1%
CCCCCCCCCCCCCCNCCO	x	x	-13.3	x	x
N#Cc1ccc(NC(=O)C2Cc3ccccc3CN2S(=O)(=O)c2ccc(F)cc2)cc1 (stereo unspecified)	0.3%	x	-4.9	x	x
Cc1c(C(=O)OCc2ccccc2)[nH]c2c1C(=O)CC(c1ccc(N(C)C)cc1)C2 (stereo unspecified)	0.0%	x	3.4	x	x
COC(=O)N/N=C/c1ccc(OS(=O)(=O)c2ccc(C)cc2)c(OC)c1	0.0%	-30.4%[15.4 µM]	-13.5	i	-22.0%
Cc1cccc(C)c1Nc1c(-c2ccccc2F)nc2cccc(C)n12	5.0%	x	-100.1*	x	x
CCCCCCCCCCCCCCCCCCNC(=O)OC1CCN(C(=O)OC[C@H](COC(=O)N(Cc2cccc[n+]2CC)C(=O)c2ccccc2OC)OC)CC1	x	x	-25.7	x	x
CCCn1c(N)c(C(=O)CSc2nc3ccccc3n2CCC#N)c(=O)n(C)c1=O	11.0%	-21.9%	-2.0	i	13.6%
Nc1ccc(-c2cc3ccccc3oc2=O)cc1	4.4%	-14.8%[15.4 µM]	10.5	i	7.0%
CCOc1ccc(OCCOc2ccc(/C=C/C(=O)O)cc2OCC)cc1	2.3%	24.9%[15.4 µM]	-4.3	i	20µM*

Bioassay records (PubChem)
